In the supplement of paper PMC12632987:
In all, about 4,500 sequences were measured (“median log2 fold change of GCK-ALFA target abundance (FLAG IP / Myc IP barcode read proportion)”: median about 0.078, lowest 2% from about -0.6 on). This is one part of a sample in which the lowest values are shown more often than they occur.

B1: GBRAP_80_6786 (protein)
chain: MEEEIEKLIEEIEKKNPEVAKIIKEIVELLKEIGVPLEIIKEIVEVFLDALSLPKETQLKIAKEVLEEAKELSEYKDEFSPEDIGRMVLAEALTLVELAK
B2: GBRAP_83_6928 (protein)
chain: KEKIVVAANDDNIDEAFEAAIDLQKNEGYEVDVEVIITKEGFPKLKKAFEKMAKAGWNGTLDILAVGATKEEVEKLKAELEAIAKKYGVNVKINVTQVEP
B3: GBRAP_160_4685 (protein)
chain: SEKVEEAEEFLEEEFAEVVELFDEVTREELAAFVRVAFGEIILELEELGLLTDEVAEVIDEEEERIVDAILNDPNITKEEFAALLEEAAEEIVEELEEEA
B4: GBRAP_184_5239 (protein)
chain: MVLERTIKAENEEELREKMKEVMEEAEKKGAKVRLLIEVEKLTREKAETLAEMIKEMAAKGLLELVGVVSSEPISEEIVDLLVEAADEAGVKLVIAEPEI
B5: GBRAP_52_6331 (protein)
chain: SHEEVEKMAEELYKAIVAGKEEEAKKLAEEMVETLSSEEILEAARIVAERVAKEGDEVKVRAAEVFEYLAELVEEKRGDERTAAEILGIYATTLYAAEQA
B6: GBRAP_11_2762 (protein)
chain: MKEKYERLAELAERAAELVDRLLAEGVDDAELLAELERLLRELREETKKIGDKALEKDVEIAEELFRALQADPANAEAYARELRAQLRVLAGQYLLLAEE
B7: GBRAP_35_5533 (protein)
chain: NSDEEIAEMLLNTMEALVDALPDVSPEQQLALARHLIRLAEDFLELKTKSAELIKRLIEVLERAIELIKKSSLPPEQQEELIRELEELRERAKELLKEVE
B8: GBRAP_128_3244 (protein)
chain: SQEELLEEAKKLVDEIVEADVEEAKELTKKLIELMKKLNKESREEVADYLIEKLKELSAEKLEAVADTLRENRPKLDDYTAALVAGVEIEALELALEQEE
B9: GBRAP_128_3242 (protein)
chain: SQEELLEEAKKLIEEIVKADVETAKKLTEKLIELLKKLNDEAREEVAEYLEKELEKLSAEKLEAVADTLRENRPKLDPYTAALVAGVEIDALELALEKEE
B10: GBRAP_184_5275 (protein)
chain: KVIHVDIVAETGEEAIKEVKKAAEKAKKEGAKLKINILLENSSVEETIKLFELLKKLKEEGIIEDAVVGIENEKTEEEIDTLLKAADEAGVKLVLAISDE
B11: GBRAP_80_6828 (protein)
chain: AEKELEAVIKELAEVDPEIAKLVEEAIEIAKELGVPLEVLLRFAKAILELAKVDKEKALELVKELLEELKKAKEEGNRDEAIALLYDAESEALLAVEELE
B12: GBRAP_52_6260 (protein)
chain: MRERLRALVEEILELVKAGRLEEARALATELAETFNEEELEIFIEEAAELARRSSKEEVEDLIRMAELVAEALEEAGRPEELVSLFEARVYGAIYETEKR
B13: GBRAP_160_4430 (protein)
chain: AEKLEKAKKEIDALFAEALEMMKGQTAEQRIVVLRVTEGEVKLELEELGLLTDEVDAVIDATFAAIIAHVAAHPDITDAELAALLDAAAATIKAELDKAA
B14: GBRAP_83_6937 (protein)
chain: KEKITVVANDDNIEKSFEIAEDLHKEEGYEVDIDVIITKESIEKLLKEVEKLFKKGVNADLHISLLGVTEEEAEELKKKLEEMAKKYGVNANITVEAIEL
B15: GBRAP_125_3132 (protein)
chain: HMEEILENLAIVAKALGLSDDDVEEAVKIAEKHGVKGTMYAILAALGYDEVADLVEKITEEEAIEVVKEVAEKIKKDPSLTPEEVVELIKKLLKEKIAAK
B16: GBRAP_125_3133 (protein)
chain: MTEEILEDLAIVARALGFSDDDVEEAVEIARKHGVKGTLYAIMLALGYEEVADLVEKITEEEAIEVLREVAARIREDPSLTPEEVVALIKELLKEKIAKK
B17: GBRAP_125_3134 (protein)
chain: GMAEDLEDLAIVARALGFSDDDVAEAVAIAAKHGFKGTLYAIMAALGYDEVADLVEKITEEEAIEVIREVAAEIRADPSLTPEEVVELIKKRLEEVIAKK
B18: GBRAP_52_5954 (protein)
chain: AAARIQAQVDRLAALVRAGDLDAARALARELAETLDEEELRAFAAAVAAAVAAAPADELDAAFRLAEIVADELEREGRDEELAGDLLAAAAAALYAKEQA
B19: GBRAP_52_5929 (protein)
chain: MREEARELAERVLEAAEAGDEERLRELLREIVEELDDEEIELVIDELAELTIERGPEYYDLFADIMDLLEDEVEKAGRDVERVQYAIARAAGRMYDALQA
B20: GBRAP_137_3627 (protein)
chain: ATVTIELRRYEDVVEITITLDDPEKAEAAAELVEDVAHEEGALAVSIELEEDGTLVVEVWVPRDKAEALLARLVERLTTELGATVVIRDLDTGEVRVVTP
B21: GBRAP_184_5122 (protein)
chain: DVVHRAVEGEKAEELIAASRAVVEEAAAAGKRLHLSVFAKNMSVEEIIEVIKAMGELKARYPQVSVTVDVLDELSEEEIDKVLKAADEAGVRVVIAIPEE
B22: GBRAP_11_2857 (protein)
chain: KKEKLKEAAELARKAAEALEKLLKEGVDDKELQKKIEELLKKLLELVKEYGDPDLIKLAEIALENFQKAKKDPKNAEKYIKEALAAVRVLEGNLLLEIDE
B23: GBRAP_9_7127 (protein)
chain: KKELVEKLKEVVEEMIEDISKVVPEVTEEMKEEFLKKVEELEKEALEDESLTPEEIKEKFKELVEEIKEEVKKIVDEELKKLVEAIALTALEEIDEIVEE
B24: GBRAP_52_6037 (protein)
chain: MREKMREKAEEIVKLVLEGKLEEAEKLIRELVETLSEEELLLLGEELARIAREAPEEELDAILEAAFILADELIEGGYEEVLADEIEARVTRAAVERLER
B25: GBRAP_11_2679 (protein)
chain: KKEQLKKIAEIAKELAEAIEKLLKEGVDNEKLLKEIKKLLKELKELAEKYADEGLKTLAEIAAELFEEALANPENAEHYLELLLAAVRVLLANVEEEIDE
B26: GBRAP_52_6366 (protein)
chain: DLEEAVKLLREAVKAVLEGKEEEAEKILKEIVENFSEETILEAARRLAEELLEKSLEEAEAFLEAAIMLADILEEAGKSEVVGDEIEAIAARTLMEIRER
B27: GBRAP_11_2721 (protein)
chain: KAEKLKALAEKAEALAEKVEKLIKEGPKKEEIKKLAEEVEKLREEAKKIGASEDVLKTLDIAAENLKKAIEDPSNVEEHLKNAAAALRVAAGQLLLEAEE
B28: GBRAP_160_4055 (protein)
chain: AEEKERLIADVDAAEAAILAVIDEEGAEAAAVMADGEFGAIIMEAAELPTASDELVDALEAIRDALVAGLRANAAASPAELKALVRAAAAAAKEAIKKHY
B29: GBRAP_160_4135 (protein)
chain: SEELEKLIKEIKEIGEEALEMIEGETPENAKVIARVALGDIVMLVESNDAISEETEDEIGKIADEAEATLKANPDLTVEEIKALLKEATEKVVEIIEKEK

target: GABARAP, O95166; experiment: median log2 fold change of GCK-ALFA target abundance (FLAG IP / Myc IP barcode read proportion) (log2 ratio); each designed protein is fused to an ALFA-tag nanobody in HEK293 cells to bring the named protein to FLAG-tagged glucokinase (GCK); Myc marks an untargeted standard; higher = target protein stabilised (more abundant); settings: target protein: 3xFLAG-MCP-GCK-ALFA reporter; HEK293 landing pad (RPLP)
Sequence (O95166 whole entry, the tested form may be a part): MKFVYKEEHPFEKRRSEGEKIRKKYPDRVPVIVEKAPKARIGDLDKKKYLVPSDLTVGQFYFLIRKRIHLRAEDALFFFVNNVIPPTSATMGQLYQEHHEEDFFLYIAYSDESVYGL
Outline: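 Sequencing of reverse-transcribed, amplified circular RNA barcodes from anti-FLAG and anti-Myc immunoprecipitates provided the readout for an ALFA-nanobody-fused binder library recombined into HEK293 landing-pad cells. Those cells were induced with 2 μg mL^−1 doxycycline, transfected with a plasmid expressing a FLAG-tagged target and a Myc-tagged standard, and lysed after 48 h. Target abundance is the per-binder median log2 ratio of FLAG to Myc barcode read proportions. Only barcodes at a proportion of ≥10^−7 in both replicates and binders with ≥3 barcodes per replicate were kept, with a 10^−6 pseudocount added before the two replicates were pooled.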

B1 and B2 are within 0.2 log units of each other in “median log2 fold change” value: -0.00858 for the first, 0.0213 for the second.

Compared with B3, B4 is higher in “median log2 fold change” value: -0.679 for the first, 0.163 for the second.

B5 and B6 are within 0.2 log units of each other in “median log2 fold change” value: 0.372 for the first, 0.183 for the second.

First: B7
Second: B8
The “median log2 fold change” value of the first is higher: -0.115 for the first, -0.658 for the second.

B9 and B10 are within 0.2 log units of each other in “median log2 fold change” value: -0.0414 for the first, -0.234 for the second.

B11 and B12 are within 0.2 log units of each other in “median log2 fold change” value: 0.0224 for the first, -0.0461 for the second.

B13 and B14 are within 0.2 log units of each other in “median log2 fold change” value: 0.0561 for the first, 0.224 for the second.

First: B15
Second: B16
The “median log2 fold change” value of the first is higher: -0.0148 for the first, -0.744 for the second.

First: B17
Second: B18
The “median log2 fold change” value of the first is lower: -0.575 for the first, -0.0538 for the second.

Compared with B19, B20 is higher in “median log2 fold change” value: -0.453 for the first, -0.0361 for the second.

B21 and B22 are within 0.2 log units of each other in “median log2 fold change” value: 0.0426 for the first, 0.0648 for the second.

Compared with B23, B24 is lower in “median log2 fold change” value: 0.275 for the first, -0.655 for the second.

B25 and B26 are within 0.2 log units of each other in “median log2 fold change” value: -0.169 for the first, -0.214 for the second.

B27 and B28 are within 0.2 log units of each other in “median log2 fold change” value: 0.0939 for the first, 0.183 for the second.

B29 was tested, and the “median log2 fold change” value was -0.387.
